Only some compounds are listed: those with a hit (about 13% of all), similar ones and a draw of the others.
USP28 block: inhibitors of human USP28 deubiquitinase. Q96RU2. purified USP28, Ub-rhodamine cleavage fluorescence, 30 min. inhibition, % at 25 µM. actives 3% (n = 47,000). AID 1645857
USP30 block: blocks human USP30 ubiquitin-rhodamine cleavage | inhibition, % at 25 µM | purified USP30, Ub-rhodamine cleavage fluorescence | Q70CQ3 | actives 5.3% (n = 47,000)
OTUD3 block: blocks human OTUD3 ubiquitin-rhodamine cleavage | Q5T2D3 | purified OTUD3, Ub-rhodamine fluorescence, 2 h | inhibition, % at 25 µM | actives 0.7% (n = 47,000)
USP8 inh: human USP8 deubiquitinase inhibition. P40818. purified USP8, Ub-rhodamine cleavage fluorescence, 30 min. inhibition, % at 20 µM. actives 4.2% (n = 47,000)
USP17 inh: inhibitors of human USP17 deubiquitinase; A8MUK1; purified USP17, Ub-rhodamine cleavage fluorescence, 3 h; inhibition, % at 50 µM; actives 6.5% (n = 47,000); AID 1645855
Target sequence (A8MUK1 whole entry, looked up): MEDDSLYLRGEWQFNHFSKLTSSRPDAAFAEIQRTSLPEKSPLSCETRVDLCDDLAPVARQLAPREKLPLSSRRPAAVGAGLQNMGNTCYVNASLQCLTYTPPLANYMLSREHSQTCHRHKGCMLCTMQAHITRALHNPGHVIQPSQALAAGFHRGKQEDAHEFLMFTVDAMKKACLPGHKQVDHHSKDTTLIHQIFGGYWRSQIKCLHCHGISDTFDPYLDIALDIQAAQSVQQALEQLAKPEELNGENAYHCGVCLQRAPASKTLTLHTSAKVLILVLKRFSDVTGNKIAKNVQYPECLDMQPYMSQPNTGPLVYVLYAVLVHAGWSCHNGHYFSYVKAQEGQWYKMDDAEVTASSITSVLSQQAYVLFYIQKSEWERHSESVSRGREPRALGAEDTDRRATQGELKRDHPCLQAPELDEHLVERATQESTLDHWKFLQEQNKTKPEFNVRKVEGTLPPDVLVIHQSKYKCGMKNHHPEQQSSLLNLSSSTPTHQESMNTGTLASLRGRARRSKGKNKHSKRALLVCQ
Active calls of the source: *. Rule as the data show it: active = inhibition above about 30%; inactive = the rest.

`CCc1ccc(OCc2nnc(SCC(=O)Nc3ccccc3OC)n2Cc2ccccc2)cc1` gave USP28 block 23, USP30 block 49*, OTUD3 block 15, USP8 inh 18 and USP17 inh 52*.
Screening Cc1cc2nc(N3CCOCC3)n(CC(=O)Nc3ccccc3)c(=O)c2n1C returned USP28 block -5, USP30 block -12, OTUD3 block -4, USP8 inh 1 and USP17 inh 18.
For O=C1Nc2ccccc2C2(CCN(S(=O)(=O)c3ccccn3)CC2)O1 the results were USP28 block -2, USP30 block 0, OTUD3 block -4, USP8 inh 8 and USP17 inh 2.
For O=C(Nc1ccccc1)N1CCCC2(CCCN2Cc2ccccc2F)C1 (configuration not stated) the results were USP28 block -1, USP30 block 32*, OTUD3 block 16, USP8 inh 9 and USP17 inh 3.
Screening Cc1ccc(F)cc1Nc1ncnc2sc3c(c12)CCC(C)C3 (configuration not stated) returned USP28 block -54, USP30 block -170, OTUD3 block -33, USP8 inh -14 and USP17 inh -40.
CC1=C(c2ccc(C)cc2)S(=O)(=O)N=C1N1CCCN(C(=O)c2ccc(C#N)cc2)CC1 was read as USP28 block -4, USP30 block 0, OTUD3 block -1, USP8 inh 1 and USP17 inh -3.
`CN1C(=O)c2ccccc2C(C(=O)N2CCN(c3ccc([N+](=O)[O-])cc3)CC2)C1c1cccs1` (configuration not stated) gave USP28 block -9, USP30 block -35, OTUD3 block -15 and USP8 inh 25.
Screening COc1ccc(-c2cn3c4c(=O)n(C)c(=O)n(C)c4nc3n2CCc2ccccc2)cc1OC returned USP28 block 3, USP30 block 21, OTUD3 block 4, USP8 inh -39 and USP17 inh 6.
O=C(CNCc1cccc(Cl)c1)N1CCc2ccccc2C1 was read as USP28 block 7, USP30 block 3, OTUD3 block 3, USP8 inh 72* and USP17 inh 46*.
`COc1ccc2cc(CCNC(=O)C3(c4ccc(Cl)cc4)CCCC3)c(=O)[nH]c2c1` gave USP28 block 7, USP30 block 9, OTUD3 block 5, USP8 inh 0 and USP17 inh 43*.
Screening COc1cccc(CNC(=O)CSc2nc(-c3ccco3)nc3cc(=O)[nH]n23)c1 returned USP28 block 0, USP30 block 1, OTUD3 block 1, USP8 inh -18 and USP17 inh -21.
COc1cccc(CNS(=O)(=O)c2ccc3c(c2)CCCN3C(=O)C2CCC2)c1 was read as USP28 block 30*, USP30 block 0, OTUD3 block 0, USP8 inh -3 and USP17 inh 2.
`COc1ccccc1C(=O)Nc1cc(-c2ccc(F)c(F)c2)no1` gave USP28 block 9, USP30 block 44*, OTUD3 block 10, USP8 inh 17 and USP17 inh 33*.
`NC(=O)c1cc(-c2csc(NNc3ccccc3)n2)ccc1O` gave USP28 block 3, USP30 block -61, OTUD3 block 4, USP8 inh 19 and USP17 inh 47*.
Screening O=C(NCC1OCCc2sccc21)c1ccc(Cl)cc1 (configuration not stated) returned USP28 block -4, USP30 block -9, OTUD3 block -3, USP8 inh -52 and USP17 inh 3.
COc1ccc(CNc2ncc(C(=O)N3CCN(c4ccc(F)cc4)CC3)c(C)n2)cc1 was read as USP28 block -21, USP30 block -33, OTUD3 block -12, USP8 inh -12 and USP17 inh -14.
`COc1cccc(Cn2cccc(-c3nc(C)no3)c2=O)c1` gave OTUD3 block -1, USP8 inh 1 and USP17 inh 1.
CC(=O)c1ccc(S(=O)(=O)NC2CCN(c3ccccc3)C2=O)cc1 (configuration not stated) was read as USP28 block 3, USP30 block 11, OTUD3 block 4, USP8 inh 8 and USP17 inh 0.
Screening COc1ccc(Cn2ccc3nc(N4CCOCC4)c(C#N)cc3c2=O)cc1 returned USP28 block 31*, USP30 block 54*, OTUD3 block -6, USP8 inh 0 and USP17 inh 68*.

Screens as filed in PubChem.
